Results taken from the supplement of paper PMC6522484.
± gives the standard deviation of the averaged measurements.

Legend:
DLD1 [1] = experiment: cell viability (CellTiter-Glo) relative to plate median (fraction of plate median); higher = more viable cells; details: 5 µM; treatment time 24 h; reporter: 7TFP
Outline: (§1)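 Colorectal cancer lines with stably integrated lentiviral TCF/Wnt firefly luciferase reporters received library compounds at a final 5 µM, 24 h after seeding into 384-well plates, for a 24 h exposure. Reported figures are plate-median-normalised firefly luciferase or CellTiterGlo luminescence per well. They average two independent replicates.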

HCT116 = experiment: as above; details: 5 µM; treatment time 24 h; reporter: TCF4/Wnt
Outline: as §1

SW480 [2] = experiment: as above; details: 5 µM; treatment time 24 h; reporter: 7TFP
Outline: as §1

DLD1 [3] = experiment: TCF/Wnt firefly luciferase reporter signal relative to plate median (fraction of plate median); higher = higher Wnt reporter signal; details: 5 µM; treatment time 24 h; reporter: 7TFP
Outline: as §1

SW480 [4] = experiment: as above; details: 5 µM; treatment time 24 h; reporter: 7TFP
Outline: as §1

Row | SMILES | cell viability (DLD1 [1]) | cell viability (HCT116) | cell viability (SW480 [2]) | TCF/Wnt firefly luciferase reporter signal (DLD1 [3]) | TCF/Wnt firefly luciferase reporter signal (SW480 [4])
1 | CCCCOC(=O)c1ccc(N)cc1 | 1.02 ± 0.054 | 0.942 ± 0.023 | 0.961 ± 0.021 | 0.936 ± 0.027 | 1.03 ± 0.083
2 | CON | 1.03 ± 0.093 | 1.01 ± 0.046 | 0.984 ± 0.018 | 0.982 ± 0.04 | 0.981 ± 0.027
3 | CC(=O)OC[C@H]1O[C@@H](Oc2cc(OC(C)=O)c3c(=O)cc(-c4ccc(OC(C)=O)cc4)oc3c2)[C@H](OC(C)=O)[C@@H](OC(C)=O)[C@@H]1OC(C)=O | 1.02 ± 0.021 | 1.11 | 0.992 ± 0.054 | 1.07 ± 0.13 | 0.938 ± 0.036
4 | CC(C)=CCc1c2c(c3occ(-c4ccc(O)c(O)c4)c(=O)c3c1O)C=CC(C)(C)O2 | 0.997 ± 0.033 | 1.04 ± 0.067 | 1.03 ± 0.028 | 0.996 ± 0.077 | 1.02 ± 0.021
5 | CCC1=C[C@@H]2CN(C1)Cc1c([nH]c3ccccc13)[C@@](C(=O)OC)(c1cc3c(cc1OC)N(C)[C@H]1[C@@](O)(C(=O)OC)[C@H](OC(C)=O)[C@]4(CC)C=CCN5CC[C@]31[C@@H]54)C2 | 1 ± 0.11 | 0.544 ± 0.17 | 1.12 ± 0.11 | 0.911 ± 0.13 | 0.892 ± 0.12
6 | COc1c(Cl)ccc(Cl)c1C(=O)O | 1.01 ± 0.039 | 1.11 ± 0.16 | 0.99 ± 0.057 | 1 ± 0.15 | 0.874 ± 0.0057
7 | COC(=O)C1=C(C)NC(C)=C(C(=O)OCCN(C)Cc2ccccc2)C1c1cccc([N+](=O)[O-])c1 (stereo not given) | 0.914 ± 0.074 | 1.02 ± 0.1 | 0.98 ± 0.042 | 0.941 ± 0.13 | 0.951 ± 0.065
8 | CCCCCC1C(=O)CCC1CC(=O)OC (stereo not given) | 0.99 ± 0.057 | 1.03 ± 0.084 | 1.025 ± 0.0071 | 1.08 ± 0.05 | 1.03 ± 0.066
9 | Oc1ccc(OCc2ccccc2)cc1 | 1.07 ± 0.05 | 0.975 ± 0.078 | 0.982 ± 0.017 | 1 ± 0.17 | 0.754 ± 0.05
10 | COc1cc(OC)c2c(=O)c(O)c(-c3ccc(OC)c(OC)c3)oc2c1 | 0.981 ± 0.055 | 1 ± 0.024 | 1.01 ± 0.021 | 0.899 ± 0.1 | 0.887 ± 0.17
11 | CC(=O)OCC(=O)[C@H]1CC[C@H]2[C@@H]3CC=C4C[C@@H](O)CC[C@]4(C)[C@H]3CC[C@]12C | 1.04 ± 0.05 | 1.03 ± 0.057 | 1.04 ± 0.028 | 1.01 ± 0.13 | 0.975 ± 0.064
12 | O=C1OC2(c3ccc(O)cc3Oc3cc(O)ccc32)c2ccccc21 | 1.01 ± 0.047 | 0.9885 ± 0.0064 | 1 ± 0.011 | 1.11 ± 0.085 | 1.07 ± 0.028
13 | CCC1(C)CC(=O)NC1=O (stereo not given) | 0.932 ± 0.018 | 1.09 ± 0.021 | 1 ± 0.022 | 1.15 ± 0.11 | 0.865 ± 0.0092
14 | COc1ccc(C=CC(=O)O)cc1OC | 0.993 ± 0.0099 | 1.06 ± 0.085 | 1.02 ± 0.053 | 1.12 ± 0.042 | 0.987 ± 0.033
15 | CC(=O)N(O)CCCCCNC(=O)CCC(=O)N(O)CCCCCNC(=O)CCC(=O)N(O)CCCCCN | 0.987 ± 0.015 | 0.95 ± 0.032 | 0.89 ± 0.073 | 0.869 ± 0.067 | 1.06 ± 0.021
16 | NCCC(=O)c1ccccc1N | 1.03 ± 0.052 | 1.08 ± 0.057 | 0.987 ± 0.0085 | 0.981 ± 0.042 | 0.838 ± 0.016
17 | O=c1occ(C(O)CO)c2cccc(O)c12 (stereo not given) [Oospoglycol] | 0.886 ± 0.079 | 0.9515 ± 0.0035 | 0.976 ± 0.09 | 1.1 ± 0.11 | 1.01 ± 0.15
18 | OCCN1CCN(CCCN2c3ccccc3Sc3ccc(Cl)cc32)CC1 | 0.891 ± 0.027 | 0.917 ± 0.08 | 0.983 ± 0.025 | 1.03 | 0.976 ± 0.13
19 | CC(C)CCC[C@@H](C)[C@H]1CC[C@H]2[C@@H]3CC(=O)[C@H]4C[C@@H](O)CC[C@]4(C)[C@H]3CC[C@]12C [5alpha-CHOLESTAN-3beta-OL-6-ONE] | 0.985 ± 0.05 | 1.01 ± 0.014 | 1.015 ± 0.0071 | 0.904 ± 0.15 | 0.874 ± 0.047
20 | CCN(CC)Cc1cc(Nc2ccnc3cc(Cl)ccc23)ccc1O | 0.908 ± 0.064 | 0.967 ± 0.016 | 0.946 ± 0.051 | 0.952 ± 0.17 | 0.921 ± 0.25
21 | CC1(C)C=CC(=O)[C@@]2(C)C1CC(=O)[C@]1(C)C2CC[C@@]2(C)[C@H](c3ccoc3)OC(=O)C3OC321 (stereo not given in full) | 1 ± 0.012 | 0.71 ± 0.61 | 0.998 ± 0.018 | 0.99 ± 0.029 | 0.854 ± 0.13
22 | C=C1C2CC[C@@]3(C)[C@H](c4ccoc4)OC(=O)C[C@]13O[C@H]1CC(O)C(C)(C)C(CC(=O)OC)[C@@]21C (stereo partly drawn) [3alpha-HYDROXY-3-DEOXYANGOLENSIC ACID METHYL ESTER] | 1.01 ± 0.049 | 0.943 ± 0.081 | 1.02 ± 0.059 | 1.05 ± 0.05 | 0.968 ± 0.06
23 | COc1cc(O)ccc1C(C)=O | 0.941 ± 0.059 | 0.97 ± 0.015 | 0.92 ± 0.0071 | 0.889 ± 0.054 | 0.97 ± 0.026
24 | COc1cc(O)c2c(c1)C(=O)c1cc(C)cc(O)c1C2=O | 0.973 ± 0.017 | 0.979 ± 0.016 | 1.01 ± 0.12 | 0.949 ± 0.015 | 1.09 ± 0.057
25 | COc1ccc(CCC(=O)c2c(O)cc(O[C@@H]3O[C@H](CO)[C@@H](O)[C@H](O)[C@H]3O[C@@H]3O[C@@H](C)[C@H](O)[C@@H](O)[C@H]3O)cc2O)cc1O | 0.96 ± 0.085 | 1.01 ± 0.024 | 0.975 ± 0.036 | 0.945 ± 0.079 | 1.04 ± 0.028
26 | CC12CCC(CC1)C(C)(C)O2 | 0.996 ± 0.049 | 1.055 ± 0.0071 | 0.934 ± 0.019 | 1.21 ± 0.18 | 1.11 ± 0.099
27 | O=C(Cc1ccccc1)NO | 1.03 ± 0.028 | 0.878 ± 0.13 | 1 ± 0.027 | 0.789 ± 0.064 | 0.869 ± 0.014
28 | CN[C@H]1CC[C@@H](c2ccc(Cl)c(Cl)c2)c2ccccc21 | 0.713 ± 0.26 | 0.386 ± 0.052 | 0.934 ± 0.22 | 0.796 ± 0.23 | 0.675 ± 0.15
